In PubChem BioAssay (NCATS) one finds outcome and activity change, negative = cytotoxicity data, which are given here for 38 compounds.

Results filed as inconclusive are left out. The source made the active and inactive calls. The call rests on the fitted dose curve; in most records, active means well fitted inhibition curve with a large enough effect; inconclusive means small, poorly fitted or top-dose-only effect; inactive means flat fitted curve, though single readings scatter. Where a SMILES comes first, the peptide text is derived from it. Bridges are numbered along the chain shown (N, C = ends). [ ]: non-standard residue; d: D form. hArg = N=C(N)NCCCC[C@H](N)C(=O)O; Mpa = O=C(O)CCS
On the % scale 0 is the no-effect control and ±100 the full control effect.

The first assay has as its system HEK293T. Put plainly: qHTS assay to identify novel small-molecules to repurpose for Merkel cell carcinoma treatment (AID 1296009). Further: nearly all actives have a fitted effect of over 60% in size. The following applies: MCC and control cell lines, CellTiter-Glo viability, 72 h; at 44.8 µM (top of the series) unless noted. The method, boiled down:
(§1)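 Cells were incubated with compound for 72 hr at 37 degree celsius before CellTiter-Glo addition. Luminescence was normalized with no-cell wells as full cytotoxicity and DMSO as baseline.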
Consider `COc1ccc(-c2cc(=O)c3c(O)cc(O[C@@H]4O[C@H](CO[C@@H]5O[C@@H](C)[C@H](O)[C@@H](O)[C@H]5O)[C@@H](O)[C@H](O)[C@H]4O)cc3o2)cc1O`, for which the outcome was inactive.

As to `C/C=C1\[C@H]2C=C(C)C[C@]1(N)c1ccc(=O)[nH]c1C2`, the call was inactive.

For the compound `CC1(C)S[C@@H]2[C@H](NC(=O)C(C(=O)O)c3ccccc3)C(=O)N2[C@H]1C(=O)O` (stereo not given in full), the result was inactive.

On to `CC(=O)[C@@]1(O)CC[C@H]2[C@@H]3C[C@H](C)C4=CC(=O)C=C[C@]4(C)[C@@]3(F)[C@@H](O)C[C@@]21C`, for which the result was inactive.

In the case of `OCCN1C[C@H](O)[C@@H](O)[C@H](O)[C@H]1CO`, the compound was called inactive.

Another assay relates to MCC-13. Described as above. Particulars: MCC and control cell lines, CellTiter-Glo viability, 72 h; series mostly up to 46 µM. The method, boiled down:
as §1
Take `NC(=O)[C@@H]1CSSCCC(=O)N[C@@H](CCCCN=C(N)N)C(=O)NCC(=O)N[C@@H](CC(=O)O)C(=O)N[C@@H](Cc2c[nH]c3ccccc23)C(=O)N2CCC[C@H]2C(=O)N1` ([Mpa][hArg]GDWPC-NH2; disulfide 1-7): the compound was classed as inactive.

Turning to `Cc1ccc(C(C)C)c(O)c1`, the compound was classed as inactive.

For the compound `COc1ccc(-c2cc(=O)c3c(O)cc(O[C@@H]4O[C@H](CO[C@@H]5O[C@@H](C)[C@H](O)[C@@H](O)[C@H]5O)[C@@H](O)[C@H](O)[C@H]4O)cc3o2)cc1O`, the outcome was inactive.

Take `CC[N+](C)(CC)CCOC(=O)C1c2ccccc2Oc2ccccc21`: the compound was classed as inactive.

In the case of `Cc1cc(C)c(NC(=O)CN(CC(=O)O)CC(=O)O)c(C)c1Br`, the outcome was inactive.

As for `Cc1ccc(S(=O)(=O)NC(=O)NC2CCCCCCC2)cc1`, the compound was classed as inactive.

Turning to `C/C=C1\[C@H]2C=C(C)C[C@]1(N)c1ccc(=O)[nH]c1C2`, the outcome was inactive.

Take `C1CCN2C[C@@H]3C[C@@H](CN4CCCC[C@@H]34)[C@H]2C1`: the result was inactive.

For the compound `CCCNC(C)(C)COC(=O)c1ccccc1`, the outcome was inactive.

With `C[C@@H]1CCC[C@H](C)N1`, the compound was called inactive.

Regarding `Cn1cc(C(=O)[C@@H]2CCc3nc[nH]c3C2)c2ccccc21`, the compound was called inactive.

Consider `CCOC(=O)[C@H](CCc1ccccc1)N[C@@H](C)C(=O)N1CCC[C@H]1C(=O)O`, for which the outcome was inactive.

In the case of `c1ccc2[nH]ccc2c1`, the compound was classed as inactive.

For the compound `NS(=O)(=O)c1ccc(C(=O)O)cc1`, the compound was called inactive.

`O=C(Cn1ccnc1[N+](=O)[O-])NCc1ccccc1`: the result was inactive.

On to `O=c1[nH]cnc2nc[nH]c12`, for which the result was inactive.

For `O[C@@H]1CO[C@H]2[C@@H]1OC[C@@H]2O`, the compound was classed as inactive.

Regarding `Cc1cc(OI)c(C(C)C)cc1-c1cc(C(C)C)c(OI)cc1C`, the compound was called inactive.

For `CC(=O)N[C@H]1[C@H]([C@H](O)[C@H](O)CO)OC(C(=O)O)=C[C@@H]1N=C(N)N`, the outcome was inactive.

For `CC1(C)S[C@@H]2[C@H](NC(=O)C(C(=O)O)c3ccccc3)C(=O)N2[C@H]1C(=O)O` (stereo not given in full), the compound was called inactive.

Regarding `CC(=O)NS(=O)(=O)c1ccc(N)cc1`, the result was inactive.

`C=CCNC(N)=S`: the compound was classed as inactive.

Take `CC(=O)[C@@]1(O)CC[C@H]2[C@@H]3C[C@H](C)C4=CC(=O)C=C[C@]4(C)[C@@]3(F)[C@@H](O)C[C@@]21C`: the compound was classed as inactive.

For `OCCN1C[C@H](O)[C@@H](O)[C@H](O)[C@H]1CO`, the compound was called inactive.

As to `NC(N)=NCCN1CCCCCCC1`, the activity change, negative = cytotoxicity was 12.6% [at 0.597 µM] (inactive).

For `O=C1c2cccc(O)c2C(=O)c2c(O)cccc21`, the compound was called inactive.

Turning to `NNC(=O)CP(=O)(c1ccccc1)c1ccccc1`, the compound was called inactive.

On to `C[C@@H](c1ncncc1F)C(O)(Cn1cncn1)c1ccc(F)cc1F` (stereo not given in full), for which the outcome was inactive.

Turning to `Nc1ccncc1N`, the outcome was inactive.

As for `Cc1ccc(S(=O)(=O)NC(=O)NC2CCCCC2)cc1`, the call was inactive.

`Cc1cc(-n2nc3ccc(Cl)cc3n2)c(O)c(C(C)(C)C)c1`: the call was inactive.

`CN/C(=C\[N+](=O)[O-])NCCSCc1csc(CN(C)C)n1`: the compound was classed as inactive.

For the compound `CCN1CC(CCN2CCOCC2)C(c2ccccc2)(c2ccccc2)C1=O` (stereo not given), the call was inactive.

Turning to `O=C(/C=C/c1ccc(O)c(O)c1)O[C@@H]1C[C@@](OC(=O)/C=C/c2ccc(O)c(O)c2)(C(=O)O)C[C@@H](O)[C@@H]1O`, the compound was called inactive.

As for `CCOC(=O)c1cccnc1`, the compound was called inactive.

Turning to `CC[C@H](C)[C@H](N)C(=O)O`, the outcome was inactive.

On to `O=C1c2ccccc2C(=O)C1c1ccc(Br)cc1`, for which the compound was called inactive.

Another assay has as its system MCC-26. The assay is described as above. Particulars: MCC and control cell lines, CellTiter-Glo viability, 72 h; series mostly up to 46 µM. In short, it runs like this:
as §1
As to `COc1ccc(-c2cc(=O)c3c(O)cc(O[C@@H]4O[C@H](CO[C@@H]5O[C@@H](C)[C@H](O)[C@@H](O)[C@H]5O)[C@@H](O)[C@H](O)[C@H]4O)cc3o2)cc1O`, the compound was classed as inactive.

As to `CC[N+](C)(CC)CCOC(=O)C1c2ccccc2Oc2ccccc21`, the result was inactive.

In the case of `COc1ccccc1Oc1c(NS(=O)(=O)c2ccc(C(C)(C)C)cc2)nc(-c2ncccn2)nc1OCCO`, the result was inactive.

Regarding `Cc1cc(C)c(NC(=O)CN(CC(=O)O)CC(=O)O)c(C)c1Br`, the outcome was inactive.

As to `C/C=C1\[C@H]2C=C(C)C[C@]1(N)c1ccc(=O)[nH]c1C2`, the compound was classed as inactive.

Take `CCCNC(C)(C)COC(=O)c1ccccc1`: the compound was classed as inactive.

For the compound `C[C@@H]1CCC[C@H](C)N1`, the compound was called inactive.

Consider `Cc1cc(OI)c(C(C)C)cc1-c1cc(C(C)C)c(OI)cc1C`, for which the outcome was inactive.

In the case of `CC1(C)S[C@@H]2[C@H](NC(=O)C(C(=O)O)c3ccccc3)C(=O)N2[C@H]1C(=O)O` (stereo not given in full), the outcome was inactive.

With `CC(=O)NS(=O)(=O)c1ccc(N)cc1`, the outcome was inactive.

Consider `CC(=O)[C@@]1(O)CC[C@H]2[C@@H]3C[C@H](C)C4=CC(=O)C=C[C@]4(C)[C@@]3(F)[C@@H](O)C[C@@]21C`, for which the outcome was inactive.

Regarding `OCCN1C[C@H](O)[C@@H](O)[C@H](O)[C@H]1CO`, the outcome was inactive.

For the compound `Nc1ccncc1N`, the call was inactive.

As to `Cc1ccc(S(=O)(=O)NC(=O)NC2CCCCC2)cc1`, the compound was classed as inactive.

Consider `CN/C(=C\[N+](=O)[O-])NCCSCc1csc(CN(C)C)n1`, for which the compound was classed as inactive.

For `CCN1CC(CCN2CCOCC2)C(c2ccccc2)(c2ccccc2)C1=O` (stereo not given), the result was inactive.

On to `CCOC(=O)c1cccnc1`, for which the call was inactive.

As for `O=C1c2ccccc2C(=O)C1c1ccc(Br)cc1`, the result was inactive.
